Measurements published in PubChem BioAssay (NCATS).
Results filed as inconclusive are left out. Calls of active or inactive are those of the source. Calls come from the whole dose curve; as a rule, active = well fitted curve in the direction sought with a large enough effect; inconclusive = small, poorly fitted or top-dose-only effect, or another doubt; inactive = no such curve, though single readings can be large; an effect the other way counts as inactive or inconclusive.

Key:
[1] = S16 Schwann cell PMP22 intronic element firefly luciferase assay (AID 624032); note: nearly all actives have a fitted effect of over 30% in size; note: potency is the fitted concentration of half-maximal effect
Summary of the method: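 Rat S16 Schwann cells stably carrying a PMP22 intronic element-driven Fluc reporter were seeded overnight, then exposed to compounds for 24 h at 37 °C. Luminescence was normalized to PTC124 (positive control) and DMSO (0% activity).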

7G8 = assay: qHTS profiling for inhibitors of Plasmodium falciparum proliferation (AID 504749); note: nearly all actives have a fitted effect of over 60% in size; note: potency is the fitted concentration of half-maximal effect; settings: P. falciparum in erythrocytes, SYBR Green DNA, 72 h; series mostly up to 12.8 µM
Summary of the method: (§1)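 Parasite proliferation within erythrocytes, 72 h exposure. Endpoint: SYBR Green I fluorescence after overnight lysis at room temperature. Controls: 0.29 uM artemisinin, DMSO.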

CP215 = assay: as above; settings: P. falciparum in erythrocytes, SYBR Green DNA, 72 h; series mostly up to 12.8 µM
Summary of the method: as §1

CP237 = assay: as above; settings: P. falciparum in erythrocytes, SYBR Green DNA, 72 h; series mostly up to 12.8 µM
Summary of the method: as §1

CP266 = assay: as above; settings: P. falciparum in erythrocytes, SYBR Green DNA, 72 h; series mostly up to 12.8 µM
Summary of the method: as §1

CP269 = assay: as above; settings: P. falciparum in erythrocytes, SYBR Green DNA, 72 h; series mostly up to 12.8 µM
Summary of the method: as §1

CP297 = assay: as above; settings: P. falciparum in erythrocytes, SYBR Green DNA, 72 h; series mostly up to 12.8 µM
Summary of the method: as §1

CP315 = assay: as above; settings: P. falciparum in erythrocytes, SYBR Green DNA, 72 h; series mostly up to 12.8 µM
Summary of the method: as §1

CP335 = assay: as above; settings: P. falciparum in erythrocytes, SYBR Green DNA, 72 h; series mostly up to 12.8 µM
Summary of the method: as §1

GB4 = assay: as above; settings: P. falciparum in erythrocytes, SYBR Green DNA, 72 h; series mostly up to 12.8 µM
Summary of the method: as §1

ICS = assay: as above; settings: P. falciparum in erythrocytes, SYBR Green DNA, 72 h; series mostly up to 12.8 µM
Summary of the method: as §1

P94_40 = assay: as above; settings: P. falciparum in erythrocytes, SYBR Green DNA, 72 h; series mostly up to 12.8 µM
Summary of the method: as §1

PC26 = assay: as above; settings: P. falciparum in erythrocytes, SYBR Green DNA, 72 h; series mostly up to 12.8 µM
Summary of the method: as §1

W2 = assay: as above; settings: P. falciparum in erythrocytes, SYBR Green DNA, 72 h; series mostly up to 12.8 µM
Summary of the method: as §1

[2] = target: Cytochrome P450 2C9 (Homo sapiens) (UniProt P11712); assay: qHTS Assay for Inhibitors and Substrates of Cytochrome P450 2C9 (AID 883); note: nearly all actives have a fitted effect of over 60% in size; note: potency is the fitted concentration of half-maximal effect
Summary of the method: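 A luminogenic readout tracked human CYP2C9 (10nM) converting deoxyluciferin (100uM, at KM) in 25mM KPO4 during 60 min at 37C with regenerated NADPH. Values normalized to 57uM sulphaphenazole as complete inhibition.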

[3] = target: Cytochrome P450 3A4 (Homo sapiens) (UniProt P08684); assay: qHTS Assay for Inhibitors and Substrates of Cytochrome P450 3A4 (AID 884); note: nearly all actives have a fitted effect of over 50% in size
Summary of the method: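 20 nM human CYP3A4 with 25 uM Luciferin-PPXE (at KM) in 200 mM KPO4, preincubated 10 min with compound; NADPH regeneration started a 60 min RT reaction. Luciferin detected by luminescence, normalized to 57 uM ketoconazole as full inhibition.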

[4] = target: Cytochrome P450 2D6 (Homo sapiens) (UniProt P10635); assay: qHTS Assay for Inhibitors and Substrates of Cytochrome P450 2D6 (AID 891); note: nearly all actives have a fitted effect of over 60% in size; note: potency is the fitted concentration of half-maximal effect
Summary of the method: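 Human CYP2D6 (5 nM) with 30 uM Luciferin-ME EGE (at Km) in 100 mM KPO4, compound preincubated 10 min, then NADPH regeneration system for 60 min at room temperature. Luciferin read by luminescence; normalized to 1.43 uM quinidine.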

[5] = target: Cytochrome P450 2C19 (Homo sapiens) (UniProt P33261); assay: qHTS Assay for Inhibitors and Substrates of Cytochrome P450 2C19 (AID 899); note: nearly all actives have a fitted effect of over 60% in size; note: potency is the fitted concentration of half-maximal effect
Summary of the method: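 NADPH-dependent conversion of Luciferin-H EGE (10uM, at KM) by 5nM enzyme in 50mM KPO4, 60 min at 37C following 10 min compound preincubation. Stopped with luciferin detection buffer; luminescence read after 20 min.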

CP260 = assay: qHTS profiling for inhibitors of Plasmodium falciparum proliferation (AID 504749); note: nearly all actives have a fitted effect of over 60% in size; note: potency is the fitted concentration of half-maximal effect; settings: P. falciparum in erythrocytes, SYBR Green DNA, 72 h; series mostly up to 12.8 µM
Summary of the method: as §1

[6] = target: Cytochrome P450 3A4 (Homo sapiens) (UniProt P08684); assay: qHTS Assay for Activators of Cytochrome P450 3A4 (AID 885); note: nearly all actives have a fitted effect of over 65% in size
Summary of the method: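 Quantitative HTS format: compounds preincubated with 20nM human CYP3A4 and Luciferin-PPXE substrate at KM, reaction started by NADPH regeneration, stopped after 60 min, luciferase luminescence read 20 min later.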

Measured: Potency

Cytochrome P450 3A4 (Homo sapiens), sequence (P08684 whole entry, looked up): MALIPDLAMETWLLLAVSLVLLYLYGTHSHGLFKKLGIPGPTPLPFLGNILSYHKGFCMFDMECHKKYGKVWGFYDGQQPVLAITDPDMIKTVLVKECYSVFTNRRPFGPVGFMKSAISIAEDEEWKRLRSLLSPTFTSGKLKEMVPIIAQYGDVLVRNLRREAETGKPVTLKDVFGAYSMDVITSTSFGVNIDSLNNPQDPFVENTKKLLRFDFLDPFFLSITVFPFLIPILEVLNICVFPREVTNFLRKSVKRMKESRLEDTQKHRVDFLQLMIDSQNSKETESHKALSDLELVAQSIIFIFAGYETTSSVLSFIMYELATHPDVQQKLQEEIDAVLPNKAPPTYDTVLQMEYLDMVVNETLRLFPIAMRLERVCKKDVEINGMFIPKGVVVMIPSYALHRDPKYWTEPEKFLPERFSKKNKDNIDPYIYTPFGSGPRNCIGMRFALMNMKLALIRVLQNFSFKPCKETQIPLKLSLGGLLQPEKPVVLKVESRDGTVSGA
Cytochrome P450 2C9 (Homo sapiens), sequence (P11712 whole entry, looked up): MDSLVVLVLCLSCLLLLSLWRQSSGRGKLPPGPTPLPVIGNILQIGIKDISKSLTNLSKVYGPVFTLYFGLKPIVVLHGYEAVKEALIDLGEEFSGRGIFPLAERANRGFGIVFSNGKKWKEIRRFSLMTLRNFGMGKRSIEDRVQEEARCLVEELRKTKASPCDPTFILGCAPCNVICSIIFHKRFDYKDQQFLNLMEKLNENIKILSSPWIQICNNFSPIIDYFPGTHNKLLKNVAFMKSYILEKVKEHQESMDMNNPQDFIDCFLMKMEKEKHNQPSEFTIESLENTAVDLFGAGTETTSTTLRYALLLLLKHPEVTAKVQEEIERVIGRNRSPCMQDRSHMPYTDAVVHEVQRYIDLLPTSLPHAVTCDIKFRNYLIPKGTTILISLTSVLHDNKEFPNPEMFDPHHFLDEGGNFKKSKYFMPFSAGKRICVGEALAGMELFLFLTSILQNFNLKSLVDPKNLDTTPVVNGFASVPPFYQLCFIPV
Cytochrome P450 2C19 (Homo sapiens), sequence (P33261 whole entry, looked up): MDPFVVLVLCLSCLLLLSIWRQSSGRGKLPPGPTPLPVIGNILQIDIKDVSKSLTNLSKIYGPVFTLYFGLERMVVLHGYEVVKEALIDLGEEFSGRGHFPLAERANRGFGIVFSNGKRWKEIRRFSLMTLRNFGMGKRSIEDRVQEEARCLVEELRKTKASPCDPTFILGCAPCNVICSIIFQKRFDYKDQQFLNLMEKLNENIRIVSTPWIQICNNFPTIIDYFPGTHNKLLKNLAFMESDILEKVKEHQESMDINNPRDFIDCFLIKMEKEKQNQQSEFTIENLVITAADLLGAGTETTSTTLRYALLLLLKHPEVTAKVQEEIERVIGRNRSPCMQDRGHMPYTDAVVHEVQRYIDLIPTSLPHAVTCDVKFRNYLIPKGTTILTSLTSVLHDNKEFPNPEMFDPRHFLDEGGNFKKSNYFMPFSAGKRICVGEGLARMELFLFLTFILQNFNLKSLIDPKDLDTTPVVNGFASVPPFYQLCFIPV
Cytochrome P450 2D6 (Homo sapiens), sequence (P10635 whole entry, looked up): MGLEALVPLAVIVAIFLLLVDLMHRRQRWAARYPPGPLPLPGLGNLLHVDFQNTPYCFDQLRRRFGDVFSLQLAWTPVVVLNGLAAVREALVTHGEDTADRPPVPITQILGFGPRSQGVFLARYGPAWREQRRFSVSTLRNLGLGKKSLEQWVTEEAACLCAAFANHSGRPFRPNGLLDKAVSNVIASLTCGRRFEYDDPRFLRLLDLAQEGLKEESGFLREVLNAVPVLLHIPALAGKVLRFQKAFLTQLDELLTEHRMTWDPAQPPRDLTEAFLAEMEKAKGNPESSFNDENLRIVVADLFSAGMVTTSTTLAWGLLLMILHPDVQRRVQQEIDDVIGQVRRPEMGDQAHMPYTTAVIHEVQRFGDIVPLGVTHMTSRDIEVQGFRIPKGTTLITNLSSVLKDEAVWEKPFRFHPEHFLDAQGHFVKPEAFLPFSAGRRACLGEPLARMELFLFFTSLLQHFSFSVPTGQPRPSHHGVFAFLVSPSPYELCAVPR

COc1c(O[C@H]2O[C@@H](CO)[C@@H](O)[C@@H](O)[C@@H]2O)cc2c(c1OC)-c1ccc(SC)c(=O)cc1[C@H](NC(C)=O)CC2
not listed: [2] | [3] | [4] | [5] | CP260 | [6]
inactive: all other assays above

NC(=O)c1ccc[n+]([C@@H]2O[C@H](COP(=O)([O-])OP(=O)(O)OC[C@H]3O[C@@H](n4cnc5c(N)ncnc54)[C@@H](O)[C@@H]3O)[C@@H](O)[C@@H]2O)c1
not listed: [1] | PC26 | [6]
inactive: all other assays above

CCC[C@@H]1O[C@@H]2C[C@@H]3[C@H]4CCC5=CC(=O)C=C[C@@]5(C)[C@H]4[C@H](O)C[C@@]3(C)[C@@]2(C(=O)CO)O1
inactive: [1]
active: 7G8 4.47 µM | CP215 15.1 µM | CP297 12 µM | CP335 10.7 µM | ICS 6.31 µM | P94_40 11.2 µM | PC26 7.57 µM | W2 6.01 µM

NC(=O)c1cc[n+](CC2=C(C(=O)[O-])N3C(=O)[C@@H](NC(=O)Cc4cccs4)[C@@H]3SC2)cc1
not listed: 7G8 | [2] | [3] | [4] | [5] | [6]
inactive: all other assays above

C[C@H](C(=O)O)c1cccc(Oc2ccccc2)c1
not listed: [1] | 7G8 | [2] | [3] | [4] | [5] | [6]
inactive: all other assays above

CO[C@]1(NC(=O)C2SC(=C(C(N)=O)C(=O)O)S2)C(=O)N2C(C(=O)O)=C(CSc3nnnn3C)CS[C@H]21 (stereo partly specified)
not listed: [1] | CP335 | [2] | [3] | [4] | [5] | [6]
inactive: all other assays above

C[C@@]12C=CC(=O)C=C1CC[C@@H]1[C@@H]2[C@H](O)C[C@]2(C)[C@@H]1CC[C@]2(O)C(=O)CO
inactive: [5]

CO[C@H]1[C@H](O[C@H]2O[C@@H](C)[C@@H](O[C@@H]3C[C@](C)(O)[C@H](OC(=O)CC(C)C)[C@H](C)O3)[C@@H](N(C)C)[C@@H]2O)[C@@H](CC=O)C[C@@H](C)[C@@H](O)/C=C\C=C/C[C@@H](C)OC(=O)C[C@H]1OC(C)=O
inactive: [6]
active: W2 1.61 µM

CC(=O)C[C@H](c1ccc([N+](=O)[O-])cc1)c1c(O)c2ccccc2oc1=O
active: [2] 0.631 µM
not listed: [1] | CP297 | [3] | [4] | [5] | [6]
inactive: all other assays above

C[C@@H]1Cc2ccccc2N1NC(=O)c1ccc(Cl)c(S(N)=O)c1 (stereo partly specified)
active: [1] 3.46 µM
not listed: 7G8 | [2] | [3] | [4] | [5] | [6]
inactive: all other assays above

CC[C@H](CO)NCCN[C@@H](CC)CO
not listed: [3] | [4] | [5] | [6]
inactive: all other assays above

C#C[C@@]1(O)CC[C@@H]2[C@@H]3CCC4=CC(=O)CC[C@@H]4[C@H]3CC[C@]21C
active: [5] 5.01 µM

Clc1ccc(CC[C@H](Cn2ccnc2)Sc2c(Cl)cccc2Cl)cc1
active: [2] 0.0126 µM | [4] 1.26 µM | [5] 0.0025 µM | 7G8 0.891 µM | CP297 5.1 µM | GB4 3.22 µM | ICS 1.41 µM | PC26 4.55 µM | W2 2.03 µM
inactive: [6]

CC[C@H](Cc1c(I)cc(I)c(N)c1I)C(=O)O
not listed: [1] | W2 | [2] | [3] | [4] | [5] | [6]
inactive: all other assays above
